Data published in ChEMBL document CHEMBL3988442, “University of Dundee, Small-Polar-MMV Screening Library” (2021).
About 13,000 (27%) of roughly 48,000 compounds showed an effect of 50% or more. The list shows a part of the results.

Test system: Wolbachia pipientis
Assay: Anti-Wolbachia Cell-Based Screen
Assay type: functional
Design: scale not given: in the data most compounds retested in dose-response had high values
Conditions: 5 µM

| SMILES | Percent Effect [%] |
| --- | --- |
| OCCNc1nccc(-c2c[nH]nc2-c2ccncc2)n1 | 131 |
| CC(C)n1cc(CN2CCCN(C(=O)c3cc(Cl)c[nH]3)CC2)cn1 | 1.101 |
| COc1ccc2c(c1)ncn2C[C@]1(O)CCCN2CCCC[C@@H]21 | 108.1 |
| CS(=O)(=O)N1CCC2(CCN(Cc3nccs3)CC2)CC1.O=C(O)C(F)(F)F | 12.17 |
| Cc1nccn1C1CCCN(C(=O)CCCNc2ncccn2)C1 (stereo not drawn) | 106.9 |
| CC(C)NC(=O)C1CCN(C(C)C(=O)N2CCc3sccc3C2)CC1 (stereo not drawn) | -8.464 |
| Cc1ccc(C)n1-c1ccc(C(=O)NCCNc2ncccn2)cc1 | 4.736 |
| CCNc1ncc(C(=O)NCc2csc(-c3ncccn3)n2)cn1 | -30.13 |
| CCN(CC(=O)Nc1cc(C(C)(C)C)no1)Cc1ccc(Cl)s1 | 1.082 |
| Cc1ccc2cc(CNCCCN3CCOCC3)c(=O)[nH]c2c1C | 110.9 |
| Cc1cc(C(=O)N2CCCC(n3cncn3)C2)on1 (stereo not drawn) | 105.4 |
| Cc1noc(C2CCC3(CCN(C(=O)c4cnccn4)CC3)O2)n1 (stereo not drawn) | 108.3 |
| O=C(C1CCOC1)N1C[C@H]2CN(c3ccccc3)C(=O)[C@H]2C1 (stereo partly drawn) | 2.352 |
| CCN(CC)CC1CN(Cc2ccc(C)s2)Cc2nccn2C1.O=C(O)C(F)(F)F.O=C(O)C(F)(F)F (stereo not drawn) | -7.962 |
| CN1CC2(COCCN(C(=O)c3ccco3)C2)OCC1=O (stereo not drawn) | -13.58 |
| COc1ccc(-n2nnc(C(=O)NCC3CCCCC3)n2)cc1 | -6.383 |
| N#CC1(NC(=O)c2ccn(-c3ccccc3Cl)n2)CCSC1 (stereo not drawn) | -6.951 |
| CC(=O)c1ccc(-n2ccc3nc(N4CCCC4)ncc3c2=O)cc1 | -1.476 |
| O=C(NCc1ccccn1)[C@]12COC[C@H]1CN(Cc1ccccc1F)C2.O=C(O)C(F)(F)F.O=C(O)C(F)(F)F | 103.6 |
| CSc1cccc(NC(=O)N2CCCC(CNC(=O)c3ccco3)C2)c1 (stereo not drawn) | -2.877 |
| CC(=O)N(C)C1CCCc2nc(C)sc21 (stereo not drawn) | -2.267 |
| CS(=O)(=O)N1CCC(Oc2ccc(C(=O)NCCC(N)=O)cc2Cl)CC1 | -24.14 |
| Cc1ccc(C)c(OC2CCN(C(=O)NCC(=O)N3CCCC3)CC2)c1 | 99.13 |
| Cc1nc(CN2CCc3ncnc(C4CC4)c3CC2)cs1.O=C(O)C(F)(F)F | -1.319 |
| COc1ncccc1CN1CCc2[nH]cnc2C1CCSC (stereo not drawn) | -5.01 |
| CSCC[C@@H](CO)NC(=O)c1ccc2nc(NS(C)(=O)=O)sc2c1 | 89.36 |

| SMILES | Percent Effect [%] |
| --- | --- |
| CC(=O)N1CCCC(c2nc(-c3ccccc3)c[nH]2)C1 (stereo not drawn) | -5.299 |
| Cc1nn(C)cc1S(=O)(=O)N(C)[C@@H]1CCC[C@@H](n2ccnc2)[C@@H]1O | 94.74 |
| COc1cc(F)ccc1-c1cc(CO)ccn1 | -29.15 |
| CCc1ccc(CN(CCCn2ccnc2)Cc2ccc(C)s2)o1.O=C(O)CC(O)(CC(=O)O)C(=O)O | -10.6 |
| O=C(NCCCC(=O)N1Cc2ccccc2C1)NCc1nccs1 | -8.527 |
| CC(C)CCN1CCC2(CCCN(c3nncs3)C2)C1.O=C(O)C(F)(F)F (stereo not drawn) | -9.122 |
| CN(C(=O)c1cnc(N2CCOCC2)nc1)C1Cc2ccccc2C1 | -2.733 |
| COc1ccc(Cl)cc1NCC(=O)NCCNc1ncccn1 | 100.4 |
| O=C(c1scc2c1OCCO2)N1CCOC(Cc2ccc(F)cc2)C1 (stereo not drawn) | -34.62 |
| CN(C)C(=O)CN1CC[C@H]2CN(C3CCOCC3)C[C@@H]2C1=O.O=C(O)C(F)(F)F | -33.67 |
| CSc1nccc(-c2cccc(-c3ccn(CC4COCCO4)n3)c2)n1 (stereo not drawn) | -11.46 |
| CCCN(C(=O)COC)c1nc2c(s1)CCc1c-2cnn1C | 1.347 |
| CSCCC(=O)N1CCC(c2nccn2CCN(C)C)CC1 | -6.399 |
| Cc1ccc(CSc2nc(N)cc(NCCS(=O)(=O)N(C)C)n2)cc1 | 94.01 |
| COCCn1cc(NC(=O)C(C)CCc2ccccc2F)ccc1=O (stereo not drawn) | -6.604 |
| NC1C=C(C(F)(F)F)NC=C1c1ccc(Cl)cc1 (stereo not drawn) | 102.6 |
| O=C(CN1CCC(c2ccnn2CCO)CC1)NCC1CC1 | -5.639 |
| CCCS(=O)(=O)N1CCN(Cc2ccco2)CC1.O=C(O)C(=O)O | 120.3 |
| O=C(O)C(F)(F)F.O=C(O)C(F)(F)F.c1ccc(CN2CCc3nnc(CN4CCCCC4)n3CC2)nc1 | -3.311 |
| COCC(=O)N1CCC(C)(c2cc(O)[nH]n2)CC1 | 115.4 |
| CS(=O)(=O)N[C@@H]1CN(Cc2ccco2)C[C@@H]2CCCO[C@@H]21.O=C(O)C(F)(F)F | 1.285 |
| COC(C)(C)C(=O)N[C@H]1CN(c2ncccc2C(N)=O)C[C@@H]1C(C)C | 2.672 |
| N#Cc1cccc(OCCN2CCCC(c3noc(C4CC4)n3)C2)c1 (stereo not drawn) | -47.81 |
| CCn1cc(-c2cc(C(F)F)n3nc(CC(=O)O)nc3n2)cn1 | 108.3 |
| CCc1c(C(=O)N2CCN(c3ncccn3)CC2)cnn1C(C)(C)C | 6.599 |
| CN(C)S(=O)(=O)c1ccc(-c2nc(C#N)c(NC(C)(C)C)o2)o1.Cl | 93 |

| SMILES | Percent Effect [%] |
| --- | --- |
| Cc1nc(CN2C(=O)CC[C@@H]3[C@H]2CCN3C(=O)C2CCOCC2)cs1 | -12.01 |
| COC(C)c1noc(CN(C)c2ncccn2)n1 (stereo not drawn) | -22.13 |
| CC1CCC(NCCCN2CCOCC2)CC1 (stereo not drawn) | -18.43 |
| CCS(=O)(=O)N1CCC2(CC(=O)N(c3cccc(C)c3)C2)C1 (stereo not drawn) | -28.77 |
| O=C(CCc1cccnc1)N1CCCC(n2cncn2)C1 (stereo not drawn) | -7.114 |
| COc1cc(CN(C)C(C)c2ccccn2)cc2c1OCO2 (stereo not drawn) | -21.63 |
| CCCn1ncc2c(C(=O)Nc3n[nH]c(SC)n3)cc(C3CC3)nc21 | 6.515 |
| O=C(Nc1cccnc1)C1CCCN(c2cc(-n3cccn3)ncn2)C1 (stereo not drawn) | -6.997 |
| CC(=O)N1CCC2(CCN(C(=O)c3ccc(C)c(C(F)(F)F)c3)CC2)C1 | 5.655 |
| CCOCCN1Cc2ncn(C)c2C(COCC2CCOCC2)C1.O=C(O)C(F)(F)F.O=C(O)C(F)(F)F (stereo not drawn) | -3.886 |
| O=C1CC(NS(=O)(=O)NCc2ccccc2)CN1c1ccccc1Cl (stereo not drawn) | 6.599 |
| CC(=O)N(C)CC(=O)Nc1ccc(C)cc1OCc1ccccc1 | 2.382 |
| COc1ccc(OC)c(C(=O)N2CCC(Nc3cccnc3)CC2)c1 | 94.46 |
| CCS(=O)(=O)Nc1ccc2c(c1)OCC(C)(C)C(=O)N2C | 121.3 |
| COCCN1C[C@H]2CN(Cc3cccc(OC)c3)CCN2C1=O | -3.935 |
| CCc1noc(CS(=O)(=O)Cc2ccccc2C)n1 | 2.156 |
| CS(=O)(=O)c1ccc2c(c1)N(C(=O)Cc1cccc(F)c1)CCC2 | 1.079 |
| CCc1cc(CNC(=O)N2Cc3ccccc3N(C)CC2C)[nH]n1 (stereo not drawn) | 5.505 |
| CC(C)C1CN(C(=O)c2ccc(C(N)=O)cc2)CCS1 (stereo not drawn) | 0.1325 |
| CC(C)c1noc(CN2CCN(C(=O)c3ccc(F)cc3)CC2)n1 | 109.7 |
| CC(=O)NC1CCCN(Cc2ccc(OCc3ccccn3)cc2)C1 (stereo not drawn) | -5.429 |
| Cc1ccc(-c2nc(CN3CCc4nn(C)c(=O)cc4C3)co2)cc1 | -7.957 |
| Cc1c(CNC(=O)Nc2cccc3c2CCN3C)cnn1C | -8.63 |
| Cc1[nH]c2ccccc2c1-c1ccnc(N[C@@H](C)CO)n1 | 114.9 |
| CN(C)C(=O)c1nnn(-c2ccc(Br)cc2)n1 | 110.9 |
| Cc1nn(C)c(C)c1C1COCCN1C(=O)c1cnc(N)c(Cl)c1 (stereo not drawn) | 1.304 |

| SMILES | Percent Effect [%] |
| --- | --- |
| CC(Cn1cccn1)NC(=O)Nc1ccc(N2CCCC2)nc1 (stereo not drawn) | -16.81 |
| Cc1ccccc1CN1C[C@@H]2OCC(=O)N(CC(N)=O)[C@@H]2C1 | -9.838 |
| COc1cccc(C(C(=O)O)N2CCCN(c3ccnc(C)c3)CC2)c1 (stereo not drawn) | 11.66 |
| COCCn1cnnc1Cn1ccnc1-c1ccoc1 | 3.29 |
| CS(=O)(=O)c1ncc(CN2CCCC(C(N)=O)C2)n1CC1CCCCC1 (stereo not drawn) | 6.801 |
| COc1cccc(COCC(=O)N2CCN(CC(C)(C)O)CC2)c1 | -0.1486 |
| O=C(O)C(F)(F)F.c1cnc(N2CCOCC3(C2)CN(c2nccs2)CCO3)nc1 (stereo not drawn) | -52.69 |
| O=C(NCCN1CCOC1=O)c1ccc2sccc2c1 | -4.154 |
| COc1ccc2c(c1)CCN(Cc1cscn1)CC2 | -16.58 |
| CN(C)C(=O)CS(=O)(=O)Cc1cc(Cl)c2c(c1)OCCO2 | 128.9 |
| COc1cccc(-c2n[nH]cc2C(=O)NC(C)CC(=O)O)c1 (stereo not drawn) | -19.78 |
| CCOCC1CN(Cc2ccc3c(c2)OCO3)Cc2nccn2C1 (stereo not drawn) | 77.74 |
| CCN(CC)CCNC(=O)c1cnc(C(C)(C)C)s1 | -7.701 |
| CN(CCCN1CCOCC1)[C@@H]1c2ccccc2C2(CCNCC2)[C@H]1O | 1.971 |
| CCCS(=O)(=O)N1CCN(CC(F)(F)F)CC1 | 16.36 |
| CCNC(=O)CCS(=O)(=O)Cc1ccn(-c2cccc(F)c2)n1 | -7.781 |
| Cc1noc(C)c1C1CCCN1C(=O)CN1CC2(CCNCC2)OC1=O (stereo not drawn) | -18.41 |
| N#CC1(NC(=O)Cn2nnc(-c3cc4ccccc4o3)n2)CCCC1 | 6.129 |
| CN(C)CC1(O)CCN(Cc2cnc3c(-c4ccccc4)cnn3c2)C1 (stereo not drawn) | -5.196 |
| Cc1nc(CN(C)C(=O)C2CC(=O)N(c3cccc(O)c3)C2)cs1 (stereo not drawn) | -3.806 |
| CNS(=O)(=O)Cc1ccc(CNC(=O)c2ccc(C)[nH]c2=O)cc1 | 6.775 |
| CC(C)CCc1nc(CN2CCOC(Cn3cncn3)C2)cs1 (stereo not drawn) | 124.3 |
| CN1CCN(c2cc(CNC(=O)c3ccc(=O)[nH]n3)ccn2)CC1 | 7.081 |
| Cc1nn(C)c(C)c1C1CCCN1Cc1cn2ccsc2n1 (stereo not drawn) | 7.69 |
| COC(=O)CSCc1nc(-c2ccc(Cl)cc2)no1 | -16.66 |
